Screening data: PubChem BioAssay, The Scripps Research Institute Molecular Screening Center
FBW7 act – human FBW7 E3 ligase activation, primary screen; 650,000 tested, 0.13% active; AlphaScreen FBW7–phospho-cyclin E peptide binding, activator screen; normalized activity (activation), % at 26.1 µM; Q969H0; in the data active means normalized activity above about 1.9%;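 further: purified mutant Fbw7 with reduced substrate affinity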
MITF inh – inhibitors of human MITF. AID 1259374. 650,000 tested, 0.91% active. inhibition, % at 2.6 µM. O75030. AlphaScreen MITF homodimerization, bead proximity signal; in the data active means inhibition above about 50%
Target sequence (O75030 whole entry, looked up): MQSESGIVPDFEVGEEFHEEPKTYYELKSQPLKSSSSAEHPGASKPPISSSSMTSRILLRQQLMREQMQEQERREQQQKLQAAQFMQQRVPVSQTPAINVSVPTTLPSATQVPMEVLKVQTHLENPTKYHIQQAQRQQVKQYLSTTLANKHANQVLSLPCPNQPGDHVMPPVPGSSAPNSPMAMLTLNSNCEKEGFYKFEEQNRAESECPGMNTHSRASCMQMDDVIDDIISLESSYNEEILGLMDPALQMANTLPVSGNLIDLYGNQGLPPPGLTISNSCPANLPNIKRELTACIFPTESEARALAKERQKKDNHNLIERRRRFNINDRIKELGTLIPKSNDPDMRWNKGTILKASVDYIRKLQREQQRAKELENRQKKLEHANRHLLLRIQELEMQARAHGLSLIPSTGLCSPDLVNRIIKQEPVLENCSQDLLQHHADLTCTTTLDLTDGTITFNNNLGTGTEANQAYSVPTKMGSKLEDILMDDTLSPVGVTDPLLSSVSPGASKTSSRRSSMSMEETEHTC
TEAD-YAP inh – TEAD-YAP interaction inhibition. HEK-TIYL cells, TEAD-Gal4/YAP UAS-luciferase luminescence. inhibition, % at 9.12 µM. 640,000 tested, 1.4% active. AID 1259422; in the data active means inhibition above about 32%
GPR151 ag – activators of human GPR151; AID 1508602; Q8TDV0; 650,000 tested, 1% active; PathHunter beta-arrestin GPR151 cells, luminescence; activation, % at 11.2 µM; in the data active means activation above about 4.9%
Large screens that a line does not name were inactive. Compounds with a hit are over-represented: about 3.5% of the library has one in this group of screens.

CN=c1scc(-c2ccccc2F)n1/N=C/c1ccc2c(c1)OCO2	TEAD-YAP inh 94
O=C(NCCOc1ccccc1F)c1ccc2ccccc2n1	TEAD-YAP inh 58
Cc1ccc(-n2nc(C)c3cc(C#N)c4nc5ccccc5c(=O)n4c32)cc1	none
CC(=O)c1cccc(-c2nc(NCc3nc4ccccc4[nH]3)c3ncn(C(C)C)c3n2)c1	TEAD-YAP inh 67
CS(=O)(=O)Nc1cccc(-c2cnc3c(Nc4ccc5[nH]ccc5c4)nccn23)c1	TEAD-YAP inh 90
O=C(CCl)NCCSc1ccc(Cl)cc1	TEAD-YAP inh 57
Cc1ccc(C(=O)/C=C/Nc2cccc(O)c2)cc1	TEAD-YAP inh 92
COC(=O)c1nnn(CC(=O)Nc2ccc(Br)cc2)c1C(=O)OC	none
c1ccc2c(c1)Cc1cc3ccccc3nc1-2	TEAD-YAP inh 47
CSc1ccc(CN2CCN(C(=O)c3ccccc3F)CC2)cc1	none
CC(C)c1ccc2oc(-c3ccc(N)cc3)nc2c1	TEAD-YAP inh 80
CC(=O)Nc1ccc(NC(=O)c2ccc(F)cc2)nc1	none
CCN(CC)C(=O)C1CCCN(Cc2ccc(C)o2)C1 (centres undefined)	none
COc1cccc(CNC(=O)c2cnn3cc(-c4ccncc4)ccc23)c1	none
C/C(=N\NC(=O)c1cc(-c2c(C)nn(-c3ccccc3)c2C)n[nH]1)c1ccccc1O	TEAD-YAP inh 44
O=C(c1cc([N+](=O)[O-])ccc1N1CCCCC1)N1CCN(c2ccccc2)CC1	TEAD-YAP inh 48
O=C(Nc1ccc(-c2nc3ccccc3c(=O)o2)cc1)C1CC1	TEAD-YAP inh 48.2
Cc1noc(C)c1-c1cc(C(=O)Nc2ccccc2)ccn1	none
CC(=O)c1cccc(-c2nc(NCc3nc4ccccc4[nH]3)c3ncn(-c4ccsc4)c3n2)c1	TEAD-YAP inh 69
CCOC(=O)c1c(NC(N)=O)sc2c1CCCC2	none
COc1ccc(-c2cc(C(F)(F)F)nc(SCC(=O)NCc3cccnc3)n2)cc1	none
CCCCC(CC)CNC(=O)c1ccc2c(=O)n(CCOC)c(=O)[nH]c2c1 (centres undefined)	TEAD-YAP inh 45
C=CCOc1ccc(C(=O)Nc2ccc(S(=O)(=O)N3CC(C)OC(C)C3)cc2)cc1 (centres undefined)	TEAD-YAP inh 39
Oc1ccc(Nc2nc(-c3ccc(O)c(O)c3)cs2)cc1	MITF inh 54
CCOc1ccc(NC(=O)c2ccc(F)c(S(=O)(=O)NC3CCCC3)c2)cc1	TEAD-YAP inh 69.1
CC1=C(C(=O)Nc2ccccc2)C(c2ccc(C)c([N+](=O)[O-])c2)C2=C(CCCC2=O)N1 (centres undefined)	none
O=C(Cc1c(O)c2ccccc2[nH]c1=O)NCCO	none
CCCCC(=O)NC(c1ccccc1Cl)c1ccc2cccnc2c1O (centres undefined)	TEAD-YAP inh 87
COC(=O)c1ccc(NC(=O)CSc2ncn[nH]2)cc1	FBW7 act 2.4
O=C(CSc1ccc(F)cc1)Nc1ccc(Cl)c(C(=O)O)c1	none
CCCCn1c(CNC(=O)c2ccco2)nnc1SCC(=O)Nc1sc(C(=O)OCC)c(C)c1C(=O)OCC	none
Cc1ccc(/C=C2/SC(=O)NC2=S)o1	MITF inh 75.9
FC(F)(F)c1cccc(CNc2ccnc(NCCN3CCOCC3)n2)c1	none
CC(C)(C)CN1CCc2nnc(CNC(=O)c3cccc(F)c3)n2CC1	none
Cc1cccc(C(=O)Nc2ccc(C(=O)Nc3ccccc3I)cc2)c1	none
COc1ccc(CCNc2cc(-c3c(C)nn(C)c3C)nc(N)n2)cc1	TEAD-YAP inh 49.7
O=C(Cc1ccccc1)NC(c1ccccc1Cl)c1ccc2cccnc2c1O (centres undefined)	TEAD-YAP inh 84
O=C(c1cc(COc2cccc3cnccc23)on1)N1CCCC(CCCO)C1 (centres undefined)	TEAD-YAP inh 64.7
Cc1ccc2oc(-c3ccc(NC(=O)C(F)(F)F)cc3)nc2c1	TEAD-YAP inh 71
COc1ccc2c(c1)C1C=CCC1C(c1ccc(C(=O)O)cc1)N2 (centres undefined)	MITF inh 52
COc1cnc(-c2ccccn2)nc1-c1ccccc1	TEAD-YAP inh 40.3
CC(CCCC(C)(C)O)NC(=O)c1cc(COc2ccc3ncccc3c2)on1 (centres undefined)	TEAD-YAP inh 33.3
COc1ccc(-c2nc3cc(C)ccc3o2)cc1	TEAD-YAP inh 69
Cc1[nH]n(-c2ccc([N+](=O)[O-])cc2)c(=O)c1C=NCc1cccs1	none
CC(C)n1cnc2c(NC3CC3)nc(-c3ccc(C(N)=O)cc3)nc21	TEAD-YAP inh 40
CC(C)c1ccccc1OCC(=O)NN1C(=O)c2ccccc2C1=O	TEAD-YAP inh 34
COc1cccc(Nc2nc(-c3cc(OC)c(OC)c(OC)c3)nc3ccccc23)c1	TEAD-YAP inh 37
COc1ccc(-n2nc(C(=O)NCC(=O)NCCc3ccc(OC)c(OC)c3)c3ccccc3c2=O)cc1Cl	TEAD-YAP inh 38
COc1ccccc1-n1c(CNC(=O)c2ccco2)nnc1SCC(=O)Nc1cccc(C)c1	none
O=c1[nH]c2ccc(S(=O)(=O)Nc3ccccc3)cc2o1	none
Cc1ccc(N(CCC(N)=O)C(=O)CCl)cc1	TEAD-YAP inh 76.0
O=C(NCCCn1ccnc1)c1cc2ncc(Br)cn2n1	none
O=C(O)c1ccc2nc(-c3ccccc3)sc2c1	none
CC(C)c1ccc(NC(=O)C(c2ccccc2)N2CCC(Cc3ccccc3)CC2)cc1 (centres undefined)	none
Cc1ncn(-c2ccc(Nc3ncc4cccc(-c5cccnc5)c4n3)cc2)n1	TEAD-YAP inh 46.2
N#CSCCCOc1ccc2ccccc2c1	TEAD-YAP inh 47
O=[N+]([O-])c1ccc2[nH]c(O)c(N=Nc3ccc(S(=O)(=O)O)cc3)c2c1	MITF inh 60
CC(C)(NO)/C(=N\O)c1ccc(F)cc1	none
O=c1ccc2ccc(O)c(CN3CCOCC3)c2o1	none
O=C(NCCOc1ccccc1)c1ccnc(N2CCCC2CO)c1 (centres undefined)	none
CCCNc1cc(Nc2ccccn2)nc(N)n1	TEAD-YAP inh 34
Oc1ccc2oc(-c3ccccc3)nc2c1	TEAD-YAP inh 48.6
O=c1c(-c2nncn2-c2ccccc2)coc2c(O)c(O)ccc12	MITF inh 53
CCOC(=O)c1c(-c2ccc(F)cc2)csc1NC(=O)CN1CCOCC1	none
Cc1cc(=O)n2[nH]cc(C(=O)N3C4CCC3CC(c3ccc(F)cc3)C4)c2n1 (centres undefined)	none
CC(=O)N(c1nnc(-c2ccccc2C)s1)C1CCCC1	none
CS(=O)(=O)Nc1ccc(-c2nnc(SCC(=O)Nc3ccccc3F)o2)cc1	TEAD-YAP inh 37
Nc1ccc2nc(SCC(=O)Nc3ccccc3)sc2c1	none
COc1ccc(C(=O)Nn2c(SCC(=O)NCCc3ccc(OC)c(OC)c3)nc3ccccc3c2=O)cc1	TEAD-YAP inh 78
COc1cc(-c2nc(Nc3ccccc3F)c3ccccc3n2)cc(OC)c1OC	TEAD-YAP inh 32
COC(=O)C1=CN(Cc2ccc(OC)c(OC)c2)C=C(C(=O)OC)C1c1ccc(Br)cc1	FBW7 act 1.9
C/C=C/c1ccc(OCC(=O)NNC(=O)COc2ccc(F)cc2)c(OC)c1	none
CC(C)NC1CCCc2c1[nH]c1ccc([N+](=O)[O-])cc21 (centres undefined)	TEAD-YAP inh 49.3
Cc1nc(N)sc1-c1csc(Nc2cccc(C(F)(F)F)c2)n1	MITF inh 52
